# Pol iota inh – DNA polymerase iota (human) inhibition; Q9UNA4; Pol iota fluorescent replication assay, 10 min; Potency, µM (top dose mostly 115 µM), inactives show top-dose activity, negative = inhibition, usual class: inhibitors; 1% of 390,000 active; AID 588590; note: potency is the fitted concentration of half-maximal effect
#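 Fluorescent replication assay read twice, at 0 min and 10 min after adding 50 nM (final) substrate. Enzyme (10 nM) and compounds were first incubated 15 min at room temperature; enzyme-free buffer wells were negative controls.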
# Pol eta inh – inhibitors of human DNA polymerase eta. recombinant Pol eta, fluorescent DNA replication assay. Potency, µM (top dose mostly 114 µM), for inactives: top-dose activity change, negative = inhibition, actives largely listed as inhibitors. 1.2% of 390,000 active; note: potency is the fitted concentration of half-maximal effect; % is set by controls: 0 for no effect and ±100 for the full control effect
# Target sequence (Q9Y253 whole entry, looked up): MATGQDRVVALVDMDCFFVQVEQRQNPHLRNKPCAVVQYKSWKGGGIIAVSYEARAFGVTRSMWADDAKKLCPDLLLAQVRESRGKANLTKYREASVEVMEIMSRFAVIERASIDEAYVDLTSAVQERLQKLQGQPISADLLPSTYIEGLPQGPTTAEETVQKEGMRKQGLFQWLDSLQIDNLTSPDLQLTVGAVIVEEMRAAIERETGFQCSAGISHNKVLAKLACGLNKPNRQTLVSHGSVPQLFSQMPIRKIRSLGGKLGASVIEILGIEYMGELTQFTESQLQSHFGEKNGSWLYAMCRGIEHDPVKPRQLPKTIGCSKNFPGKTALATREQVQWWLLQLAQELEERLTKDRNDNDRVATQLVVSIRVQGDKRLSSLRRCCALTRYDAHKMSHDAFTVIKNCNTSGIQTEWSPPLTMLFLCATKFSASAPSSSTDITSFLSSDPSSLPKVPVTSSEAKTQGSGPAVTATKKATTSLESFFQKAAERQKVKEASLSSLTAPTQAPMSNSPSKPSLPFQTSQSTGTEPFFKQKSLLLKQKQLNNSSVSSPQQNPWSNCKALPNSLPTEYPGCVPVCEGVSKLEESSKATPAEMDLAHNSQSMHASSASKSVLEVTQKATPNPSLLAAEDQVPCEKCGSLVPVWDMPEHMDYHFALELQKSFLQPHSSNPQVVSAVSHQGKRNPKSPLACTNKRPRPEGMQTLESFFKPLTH
#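 Pol eta (10 nM) was preincubated with compounds for 15 min at room temperature, after which fluorescent replication substrate (50 nM final) was added to start the reaction. Fluorescence was read kinetically at 0 and 10 min.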
# Pol kappa inh – blocks human DNA polymerase kappa activity; purified Pol kappa, fluorescent DNA synthesis assay, 10 min; Q9UBT6; 0.53% of 400,000 active; Potency, µM (top dose mostly 107 µM), for inactives: at the highest dose activity, negative = inhibition, most hits filed as inhibitors; AID 588579; note: potency is the fitted concentration of half-maximal effect; % is set by controls: 0 for no effect and ±100 for the full control effect
#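 Readout: fluorescence, taken kinetically at 0 and 10 min. Conditions: 10 nM Pol kappa, 15 min RT compound preincubation, 50 nM substrate final. Controls: enzyme-free buffer wells.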
# POLB inh – inhibitors of human DNA polymerase beta; Pol beta primer extension/strand displacement, fluorescence kinetic; Potency, µM (top dose mostly 114 µM), for the others: at the top dose activity change, negative = inhibition, hits mostly inhibitors; 1.3% of 340,000 active; AID 485314; note: potency is the fitted concentration of half-maximal effect; % is set by controls: 0 for no effect and ±100 for the full control effect
#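 Enzyme-only controls used 10 nM Pol beta; buffer lacking enzyme served as negative control. Compound preincubated 15 min, then 50 nM substrate added; 0 and 10 min reads at room temperature.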
# ALOX12 inh – ALOX12 (human) lipoxygenase inhibition; Potency, µM (top dose mostly 108 µM), inactives show at the highest dose activity change, negative = inhibition, most hits filed as inhibitors; purified 12hLO, xylenol orange hydroperoxide absorbance; 1.1% of 580,000 active; P18054; note: potency is the fitted concentration of half-maximal effect; % is set by controls: 0 for no effect and ±100 for the full control effect
#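 Hydroperoxide product was detected by ferrous iron/xylenol orange as the 573 to 405 nm absorbance ratio. Arachidonic acid at 40 uM (final) was turned over for 30 min at room temperature by 150 nM human 12hLO, pH 7.0 Hepes buffer, after 15 min compound preincubation.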
# PI5P4Ka inh – PI5P4K alpha (human) kinase inhibition. P48426. 1.2% of 330,000 active. PI5P4Kalpha enzyme, ADP-Glo luminescence, 60 min; hits give low values. max response, %; active = max response of -50% or lower; inconclusive = between -30% and -50%; inactive = -30% or higher; note: value at the top dose of about 77 µM; % is set by controls: 0 for no effect and ±100 for the full control effect
#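 qHTS, 1536-well: enzyme/substrate mix, compound by pin tool, 5 microM ATP final; RT 60 min; ADP-Glo reagents 1 (45 min) then 2 (30 min); luminescence.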
# Numbers without * were called inactive; ? = inconclusive; nt = no result given; [ ] = another dose, or the depositor's remark. Hits are enriched below; roughly 2.9% of the tested compounds scored in any of these assays. Unless noted, calls come from the whole dose curve; as a rule, active = well fitted inhibition curve with a large enough effect; inconclusive = small, poorly fitted or top-dose-only effect, or another doubt; inactive = no such curve, though single readings can be large or run the other way.
SMILES,Pol iota inh,Pol eta inh,Pol kappa inh,POLB inh,ALOX12 inh,PI5P4Ka inh
Cc1ccc(C(=O)C2=C(O)C(=O)N(Cc3ccco3)C2c2cccc(Cl)c2)o1 (configuration not stated),56%,-14%,3%,-18%,25µM*,0
S=C(Nc1ccccn1)c1ccccn1,4%,-13%,-8%,-3%,4.5µM*,-95*
Cc1ccc(C2C(C#N)=C(N)Oc3cc4c(cc32)OCO4)cc1 (configuration not stated),-7%,?,-2%,5%,-15%,0
COc1cc(/C=C2\SC(=O)N(c3ccc(Cl)cc3)C2=O)cc([N+](=O)[O-])c1O,6.3µM*,-15%,?,56µM*,?,-51*
CCOc1cccc2cc(-c3nnc(Nc4ccc(F)c(Cl)c4)s3)c(=O)oc12,30%,-9%,-6%[60.1 µM],30%,-23%,nt
Cc1c(Cc2ccccc2)c(=O)oc2c(C)c(OCC(=O)N[C@@H](Cc3ccccc3)C(=O)O)ccc12,-10%,50µM*,-18%,50µM*,6%,-12
Cc1nn2c(=S)[nH]nc2[nH]c1=O,23%,-13%,3%,0%,-10%,-53*
O=C(O)CCS(=O)(=O)c1cccc2cccnc12,-29%,-15%,-1%,-1%,-6%,nt
Clc1ccc2c(c1)C(c1ccccc1Cl)=Nc1ccc(Cl)cc1C(c1ccccc1Cl)=N2,nt,nt,nt,nt,6%,nt
Fc1ccc2c(c1)/C(=N/Nc1ccccn1)CCS2,85%,-22%,2%,0%,-16%,27
COc1ccc(-c2cc(-c3ccco3)[nH]c(=O)c2C#N)cc1OC,10µM*,56µM*,79µM*,?,?,-24
NC(N)=N/N=C1\CCCCC1c1nccc2ccccc12 (configuration not stated),nt,nt,nt,nt,14%,nt
COc1ccc(-c2noc(-c3cc(-c4ccco4)n[nH]3)n2)cc1,nt,nt,nt,nt,-28%,nt
O=C(Nc1ccccc1SC(=O)c1ccccc1)c1ccccc1,nt,-14%,nt,nt,5.6µM*,?
CCN(CC)C(=O)CSc1nc2ccsc2c(=O)n1-c1cc(F)cc(F)c1,nt,nt,nt,nt,-60%,nt
O=C(O)c1ccc(-n2c(O)c(C=C3N=c4ccccc4=N3)sc2=S)cc1,2.2µM*,-23%,?,12%,-25%,-4
Cc1ccc(-n2c(SCc3cc(=O)n4ccsc4n3)nnc2-c2cccnc2)c(C)c1,?,4%,-9%,18µM*,9%,nt
COc1cccc(C2OCC(C)(C)n3c(-c4ccccc4)c4c(=O)n(C)c(=O)n(C)c4c32)c1O (configuration not stated),nt,nt,nt,nt,11µM*,nt
CCOC(=O)c1ccc(NC(=O)c2cc(=O)c3cc(C)c(C)cc3o2)cc1,nt,nt,nt,nt,14%,nt
Brc1ccc(-c2noc(CC(c3ccccc3)c3ccccc3)n2)cc1,nt,nt,nt,nt,11%,nt
COc1cc(O)c2c(c1)OC(C)(C)CC2=O,-3%,-3%,-4%,7%,-27%,0
CC1=NN(c2ccccc2)C(=O)C1,?,-4%,-8%,44%,?,1
COC(=O)c1sc(=S)n(-c2ccc(Br)cc2)c1N,nt,nt,nt,nt,11µM*,nt
CC(C)Cn1c(C23CC4CC(CC(C4)C2)C3)n[nH]c1=S,8%,-13%,4%,-11%,28µM*,-6
CCCCOc1ccc(-c2c(C#N)c(N)[nH]c(=S)c2C#N)cc1,22%,-16%,-14%,0%,?,-95*
S=C(Nc1nc2c(s1)CCCC2)NC1CC1,25%,-6%,3%,27%,45µM*,4
Cc1ccc(C)c(OCc2ccc(-c3nc(C#N)c(N(C)C)o3)o2)c1,nt,nt,nt,nt,-9%,nt
COc1ccc(/C=N/NC(=O)c2[nH]nc3c2CCc2ccccc2-3)cc1OC,-52%,?,?,11µM*,-14%,-19
